Bioassay records (PubChem BioAssay)
A selection: hits, their analogues and other compounds. The true share with any hit is near 3.5%.
TEAD-YAP block – TEAD-YAP interaction inhibition; HEK-TIYL cells, TEAD-Gal4/YAP UAS-luciferase luminescence; inhibition, % at 9.12 µM; 640,000 tested, 1.4% active; AID 1259422; in the data active = inhibition above about 32%
FBW7 activator – activators of human E3 ligase FBW7. AlphaScreen FBW7–phospho-cyclin E peptide binding, activator screen. 650,000 tested, 0.13% active. normalized activity (activation), % at 26.1 µM. AID 1259310. Q969H0; in the data active = normalized activity above about 1.9%;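 also: purified mutant Fbw7 with reduced substrate affinity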
GPR151 activ – activates the human receptor GPR151. Q8TDV0. PathHunter beta-arrestin GPR151 cells, luminescence. 650,000 tested, 1% active. activation, % at 11.2 µM. AID 1508602; in the data active = activation above about 4.9%
MITF inh – blocks human microphthalmia-associated transcription factor. AlphaScreen MITF homodimerization, bead proximity signal. O75030. 650,000 tested, 0.91% active. AID 1259374. inhibition, % at 2.6 µM; in the data active = inhibition above about 50%
GPR151 confirm – confirmation of human GPR151 activators. shares compounds with GPR151 activ. GPR151 PathHunter beta-arrestin cells, luminescence, 90 min; % of EA-reagent control over plate median. activation, % at 11.2 µM. 6,700 tested, under 10 active. AID 1508609;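 active = mean percent activation across replicates above the confirmation screen cutoff of 4.91%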
GPR119 ag – activates human GPR119 in a GPR151 counter-screen. 6,700 tested, 0.3% active. shares compounds with GPR151 activ. GPR119 PathHunter beta-arrestin cells, luminescence, 90 min; 0 = compound-well median, 100 = enzyme-acceptor control. activation, % at 11.2 µM;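 active = mean percent activation in the counterscreen above 29.09%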;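 also: counterscreen on off-target GPR119 to flag nonselective hits from the GPR151 activator screen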
Target sequence (Q8TDV5 whole entry, looked up): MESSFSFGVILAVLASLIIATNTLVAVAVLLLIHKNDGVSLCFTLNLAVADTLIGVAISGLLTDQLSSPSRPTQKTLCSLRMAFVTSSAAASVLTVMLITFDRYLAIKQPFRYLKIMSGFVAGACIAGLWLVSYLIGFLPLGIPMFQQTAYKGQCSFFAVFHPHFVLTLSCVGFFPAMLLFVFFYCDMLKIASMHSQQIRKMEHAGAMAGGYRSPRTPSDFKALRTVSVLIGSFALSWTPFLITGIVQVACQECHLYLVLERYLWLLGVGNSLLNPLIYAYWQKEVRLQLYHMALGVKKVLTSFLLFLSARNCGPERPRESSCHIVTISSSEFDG
Hits are given with their value; – = inactive; · = no result given; ! = a repeat was not active.

SMILES | TEAD-YAP block | FBW7 activator | GPR151 activ | MITF inh | GPR151 confirm | GPR119 ag
CCOc1ccc(-c2cc(C#N)on2)cc1 | – | – | – | – | · | ·
Cc1onc(-c2ccccc2Cl)c1C(=O)NC(=S)Nn1cnnc1 | – | – | – | – | · | ·
CC(C)CC(=O)NC(c1ccc2c(c1)OCO2)c1c(O)ccc2ccccc12 (stereo not drawn) | – | – | 5.2 | – | – | –
CCN(CC)C(=O)c1sc(NC(=O)c2ccc(F)cc2)c(C(=O)OC)c1C | – | – | 5.1 | – | – | –
CCOc1ccc2nc(C(=O)N3CCCCC3)sc2c1 | – | – | 11 | – | – | –
CCC1CN(CC(=O)NCC2CCN(C(C)C)CC2)Cc2cc(OC)ccc2O1 (stereo not drawn) | – | – | – | – | · | ·
Cc1cc(/C=C(\C#N)C(=O)N2CCOCC2)c(C)n1-c1ccc(Br)cc1 | – | – | – | – | · | ·
CCOC(=O)C(N)CSC1CCCCO1 (stereo not drawn) | – | – | 8.2 | – | – | –
O=C(CCC1CCN(C(=O)C2=CCCCC2)CC1)Nc1ccccc1 | – | – | 5.3 | – | – | –
COc1cccc(N2CCN(C(=O)c3ccc4nc5ccccc5c(=O)n4c3)CC2)c1 | – | – | – | – | · | ·
Cc1cccc(Cc2c(C)nc3c(C(=O)NCC4CCCO4)cnn3c2C)c1 (stereo not drawn) | – | – | 5.1 | – | – | –
CCN(CC)S(=O)(=O)c1ccc(N=Cc2c(O)[nH]c(=S)[nH]c2=O)cc1 | – | – | – | – | · | ·
Cc1cc(C)c(OCCOCCN2CCNCC2)c(C)c1 | – | – | – | – | · | ·
CC(=O)c1ccc(OCC(=O)Nc2ccccc2)cc1 | – | – | 5.8 | – | – | –
O=C(CSc1nc(Nc2ccc3c(c2)OCO3)c2ccccc2n1)c1ccccc1 | – | – | 5.3 | – | – | –
Cc1cc2ccccc2n1CCNS(=O)(=O)c1ccc(F)cc1 | – | – | – | – | · | ·
CN1C(=O)[C@H]2CN(C(=O)c3ccc(C(F)(F)F)cc3)CCN2C(=O)[C@@H]1CO | – | – | – | – | · | ·
CCOC(=O)C1(Cc2ccccc2)NC(c2cccs2)C2C(=O)N(CC)C(=O)C21 (stereo not drawn) | – | – | – | – | · | ·
CCOC(=O)C1CCN(CCC(=O)Nc2ccc(Br)c(C)c2)CC1 | – | – | 10 | – | – | –
CCOC(=O)C1CCN(C(=O)C(C)(C)Oc2ccc(Cl)cc2)CC1 | – | – | 5.7 | – | – | –
O=C(CSc1ccccc1)NCc1nc(-c2ccc(Cl)cc2)no1 | – | – | – | – | · | ·
CCN(CC)P(=O)(c1nc2ccccc2n1CC)N(CC)CC | – | – | 5.6 | – | – | –
CC(=O)Nc1cccc(NC(=O)CCc2ccccc2)c1 | – | – | – | – | · | ·
CS(=O)(=O)N1CCC(Oc2ccc(-c3ccc(C#N)cc3)cc2)CC1 | – | – | 12 | – | – | –
O=C(CNC(=S)N(Cc1cccs1)C1CCCCC1)NC1CCCC1 | – | – | 6.2 | – | – | –
SMILES | TEAD-YAP block | FBW7 activator | GPR151 activ | MITF inh | GPR151 confirm | GPR119 ag
CC(C)OC(=O)COc1ccc(C(=O)NCc2ccccc2)cc1 | – | – | 5.3 | – | – | –
CCN(CC)c1nc(Nc2ccccc2)nc(Nc2ccc(-n3ccnc3)cc2)n1 | – | – | 6.6 | – | – | –
Cc1ccc(N(CC(=O)N2CCOCC2)S(=O)(=O)c2ccccc2)cc1 | – | – | 9.1 | – | – | –
COc1ccccc1C1(O)CCN(Cc2cccnc2)CC1 | – | – | – | – | · | ·
COc1ccc(NS(=O)(=O)c2cc3c(cc2C)N(C)CCO3)c(OC)c1 | – | – | 7.3 | – | – | –
O=C(O)C1CCCN(c2ncnc3scc(-c4ccccc4)c23)C1 (stereo not drawn) | – | – | 18 | – | – | –
CC[C@H](C)[C@@H]1NC(=O)[C@@H]2C[C@H](NC(=O)Nc3cccc(Cl)c3)CN2C1=O | – | – | 5.3 | – | – | –
CCc1cccc(NC(=O)Cn2cccc2)c1 | – | – | 7.6 | – | – | –
CC(C)[C@@H]1NC(=O)[C@H]2CN(C(=O)c3ccc(Cl)cc3)CCN2C1=O | – | – | – | – | · | ·
CC(C)n1cnc2c(NCCc3ccc(O)cc3)nc(-c3cccc(N)c3)nc21 | – | – | – | – | · | ·
CC(C)NC(=O)C12CC3CC(CC(C3)C1)C2 | – | – | – | – | · | ·
CC(C)N(C)Cc1nnnn1CC(=O)NC1(c2ccccc2)CC1 | – | – | 8.3 | – | – | –
Cn1cccc1/C=C1\SC(=S)NC1=O | – | – | 5.1 | – | – | –
CN1C(=O)CCc2cc(NS(=O)(=O)Cc3ccccc3Cl)ccc21 | – | – | – | – | · | ·
O=C(Nc1nc2ccccc2s1)c1cccc(Cl)c1Cl | – | – | – | – | · | ·
COc1ccc(C2CC(=O)C3=C(C2)Nc2ccccc2NC3c2ccc(OCc3ccccc3)cc2)cc1 (stereo not drawn) | – | – | – | – | · | ·
Nc1c(C(=O)c2ccccc2)sc2nc3c(c(-c4cccs4)c12)CCCC3 | – | – | – | – | · | ·
COc1cccc(Nc2nnc(-c3cc4ccc(O)cc4oc3=O)s2)c1 | – | – | 5.8 | – | – | –
CCN1C(=O)c2ccc(C(=O)Nc3cc(C(=O)O)cc(C(=O)O)c3)cc2C1=O | – | – | – | – | · | ·
Cc1ccc(/C=C2/SC(=S)N(CC(=O)O)C2=O)cc1[N+](=O)[O-] | – | – | – | – | · | ·
COc1ccc(C2Oc3c(OC)cccc3C3CC(c4ccco4)=NN32)cc1OC (stereo not drawn) | – | – | 7.6 | – | – | –
CCN1CCN(C2CCN(Cc3ccccc3C)CC2)CC1 | – | – | – | – | · | ·
CCOc1ccc(C(=O)N2CCCC2C(=O)O)cc1 (stereo not drawn) | – | – | – | – | · | ·
Cn1c(-c2cccc([N+](=O)[O-])c2)cnc1NCc1cccc([N+](=O)[O-])c1 | – | – | – | – | · | ·
O=C1c2ccccc2S(=O)(=O)N1C(=O)c1cccc2ccccc12 | – | – | – | – | · | ·
Cc1nc(C(C)NC2CCN(c3nc(C)c4cc(C)c(C)cc4n3)CC2)cs1 (stereo not drawn) | – | – | – | – | · | ·
CCOC(=O)c1ccc(COC(=O)c2cc(Br)ccc2NC(C)=O)cc1 | – | – | 6.3 | – | – | –
Cc1cccn2c(=O)c(/C=C3\SC(=S)N(C)C3=O)c(N3CCC(C)CC3)nc12 | – | – | – | – | · | ·
CN(Cc1cn(-c2ccccc2)nc1-c1ccc(Cl)cc1)C(=O)CCC(=O)O | – | – | 5.6 | – | – | –
O=C(Cn1c(-c2ccccn2)nc2ccccc21)N1CCCCC1 | – | – | – | – | · | ·
